Measurements taken from PubChem BioAssay (NCI).
The panel holds about 79,000 compounds, 15% with a hit somewhere; the sample as a whole holds those more often. Unmarked numbers belong to inactive results. The source made the active and inactive calls. Rule as the data show it: active = growth inhibition above about 70%; inactive = the rest.

What was measured:
[1] = NCI Yeast Anticancer Drug Screen. Data for the rad50 strain (AID 155);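 also: 0% = growth of vehicle-only cultures of the same strain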; conditions: S. cerevisiae rad50 strain growth inhibition; at 50.0 µM; active compounds read high
How it was run: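 Genetically altered yeast (DNA repair pathway); compound treatment; growth inhibition vs vehicle ctrl.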

[2] = NCI Yeast Anticancer Drug Screen. Data for the mec2-1 strain (AID 157); conditions: S. cerevisiae mec2-1 strain, at 50.0 µM, active compounds read high
How it was run: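 Mutant yeast (mec2-1) grown with compound; growth inhibition relative to vehicle control reported.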

[3] = NCI Yeast Anticancer Drug Screen. Data for the sgs1 mgt1 strain (AID 161);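 also: 0% = growth of cultures given vehicle only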; conditions: S. cerevisiae sgs1 mgt1 strain, at 50.0 µM, active compounds read high
How it was run: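 Yeast cells carrying a defined DNA-repair defect were exposed to test compounds. Growth inhibition was measured relative to vehicle-treated controls.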

[4] = NCI Yeast Anticancer Drug Screen. Data for the cln2 rad14 strain (AID 165);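 also: 0% = growth equal to vehicle treated cultures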; conditions: S. cerevisiae cln2 rad14 strain, at 50.0 µM, active compounds read high
How it was run: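 Readout is yeast growth inhibition versus vehicle-treated controls, using a strain with cln2 and rad14 alterations exposed to compound.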

[5] = NCI Yeast Anticancer Drug Screen. Data for the bub3 strain (AID 167); conditions: S. cerevisiae bub3 mutant strain, at 50.0 µM, active compounds read high
How it was run: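 Yeast carrying a defined mutation is treated with each compound, and growth is compared with that of vehicle-exposed cells to give inhibition.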

[6] = NCI Yeast Anticancer Drug Screen. Data for the mlh1 rad18 strain (AID 175); conditions: S. cerevisiae mlh1 rad18 strain growth inhibition; at 50.0 µM; active compounds read high
How it was run: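 Genetically defined yeast (DNA repair-deficient) exposed to compounds; growth inhibition determined relative to vehicle.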

| SMILES | growth inhibition [1] | growth inhibition [2] | growth inhibition [3] | growth inhibition [4] | growth inhibition [5] | growth inhibition [6] |
| --- | --- | --- | --- | --- | --- | --- |
| CS(=O)(=O)CC(O)(c1ccccc1)c1ccccc1 | -21.4% | -2.4% | 9.5% | -13.3% | 1.55% | 28.1% |
| COCCCNC(=O)CC(=O)NCCCOC | 13.4% | -2.3% | 24.8% | 6.55% | 5% | 29.4% |
| CCCCCNc1ccnc(=O)[nH]1 | 11.8% | 6.8% | 2% | -39.5% | -12.9% | -12.7% |
| CC1(C)CC(Nc2ccccc2)=CC(=Nc2ccccc2)S1 | -13.1% | -11.2% | -3.55% | -25.2% | -32.5% | -14.2% |
| CCOC(=O)CCC(C)=O | 22.8% | 11.2% | 14.9% | 20.5% | 14.7% | 11% |
| CS(C)=O.[Cl-].[Cl-].[NH-]CC(O)C[N-]CC(O)CN.[Pt+4] (stereo unspecified) | -9.2% | -19.7% | -20.4% | -9.65% | -3.5% | 9.55% |
| CN(C)c1ccc(/C=C(\C#N)c2c(Br)cccc2Br)cc1 | -20.1% | -18.8% | -3.65% | -42.8% | 3.1% | -14.7% |
| COC1OC(COC(c2ccccc2)(c2ccccc2)c2ccccc2)C(OS(=O)(=O)c2ccc(C)cc2)C(OC(=O)c2ccccc2)C1OC(=O)c1ccccc1 (stereo unspecified) | 0.1% | -6.7% | -1.15% | -7.35% | 0.3% | 27.9% |
| CCSCC1(c2ccc(OC)cc2)NC(=O)NC1=O (stereo unspecified) | -20.5% | 2.65% | 7.6% | -10.1% | -10.7% | 1.05% |
| O=C1OC(=O)C(c2ccccc2)=C1c1ccccc1 | 10.6% | 5% | 9.55% | -10.8% | 5.95% | 24.9% |
| CCCCCCC(c1c(O)cc(C)[nH]c1=O)c1c(O)cc(C)[nH]c1=O | -6.55% | -8.5% | 9.55% | -8.4% | -12.8% | -11.9% |
| Cc1ccc(C)c(NC(=O)C(=O)CC(=O)c2cccc3ccccc23)c1 | -15.8% | -33.1% | 2.05% | 17.1% | -20.8% | -21.1% |
| CN(C)/C=C/c1nnnn1-c1ccc(I)cc1 | 4.5% | 12.9% | 24.8% | 7.45% | 28.8% | 34.6% |
| CNC(=O)OCc1c(COC(=O)NC)c2n(c1C)CS(=O)(=O)C2 | -6.15% | -16% | -10.4% | 6.5% | 12.1% | 15.5% |
| CCC(C)(C)N | 0.3% | 2.7% | 4.25% | -73.2% | 9.15% | -20.2% |
| CCN(CC)CC1(C)NN=C2C(n3cccc3)=CC=CN21 (stereo unspecified) | -3.7% | 11.7% | -3.4% | -20.6% | -4.2% | -4.9% |
| CC1CN(c2ccccc2)NC1=O (stereo unspecified) | 0.4% | -32.7% | 0.05% | 27.1% | -19.6% | -7.55% |
| O=[N+]([O-])c1ccc(/C(=C/c2ccc(F)cc2)S(=O)(=O)c2ccccc2)o1 | 37.4% | 19.4% | 50.3% | -0.65% | 8.4% | 39.4% |

| SMILES | growth inhibition [1] | growth inhibition [2] | growth inhibition [3] | growth inhibition [4] | growth inhibition [5] | growth inhibition [6] |
| --- | --- | --- | --- | --- | --- | --- |
| CC1=CC2=C(C(N)=O)C(=O)OC2(C)C(c2ccccc2)C1 (stereo unspecified) | -19.9% | -6.75% | 4.65% | 7% | 1.85% | 5.7% |
| CCc1c2ccccc2cc2ccccc12 | -1% | 1.85% | -16.6% | 9.75% | 1.8% | -5.95% |
| CCCCCCCCCCCCCBr | 29.8% | -0.95% | 13.2% | 19.9% | 18.1% | 15.8% |
| COc1cc2c(c([N+](=O)[O-])c1)NC(=O)C(C)S2 (stereo unspecified) | -11.3% | -33.6% | -19.4% | 28.8% | 2.15% | 3.65% |
| COc1ccc(Cc2c3cc(OC)c(OC)cc3cc[n+]2C)cc1 | -0.05% | -28.4% | -17.9% | -2.45% | -10.8% | -6.15% |
| O=C(CN1CCOCC1)Nc1ccc(S(=O)(=O)c2ccc([N+](=O)[O-])cc2)cc1 | 52.3% | 15% | 99.3% (active) | 98.3% (active) | 96.7% (active) | 26.1% |
| CCOC(=O)NNC(=O)c1ccccc1N(C)C | -12.4% | -18.6% | -7.05% | -13.7% | 25.1% | -4.45% |
| CONCc1ccc(C(=O)NC(C)C)cc1 | -10.6% | -6.75% | -5.95% | -3.65% | -0.3% | -11.8% |
| CC1CN(C(=O)Nc2ccc([N+](=O)[O-])cc2)CC(C)O1 (stereo unspecified) | -16.1% | -36.5% | 13.7% | 3.5% | -3.65% | 6.25% |
| CCCCCCCCCCCCCCCCOc1ccc(OCCCCCCCCCCCCCCC)cc1 | 42.2% | -8.2% | 31.6% | -24.7% | 5.35% | -1.1% |
| COC(=O)[C@]12CCC(C)[C@H](C)[C@H]1C1=CCC3[C@@]4(C)CC[C@H](OC(C)=O)C(C)(C)C4CC[C@@]3(C)C1(C)C(O)C2 (stereo partly specified) | 23.1% | -22.5% | -8.45% | 8.5% | -0.4% | 21.9% |
| CCCCCCCCC1C(CCCCCCCC(=O)OC)C2(Cl)C(Cl)=C(Cl)C1(Cl)C2(Cl)Cl (stereo unspecified) | 25.6% | -11.5% | -1.05% | 3.05% | -1.2% | 14.3% |
| CCCC(C)C(=O)OC1CCCC1 (stereo unspecified) | 11% | -8.1% | 5.3% | -5.1% | 13.6% | 2.95% |
| CC(=O)OC1C(=O)C2C(CC=C3CC(O)CC(O)C32C)C2CCC(C(C)C3CC(C)C(C)(C)O3)C12C (stereo unspecified) | -31.3% | -5.15% | -29.8% | -10.4% | -10.8% | -25.6% |
| COc1ccc(C(c2cc3c(cc2O)OCO3)N2CCCCC2)c(OC)c1 (stereo unspecified) | -31.2% | -13.1% | -12.2% | -22.4% | -2.15% | -6.95% |
| O=C(CCl)NC(=O)NC1=C(Cl)C(=O)c2ccccc2C1=O | 98% (active) | 98.6% (active) | 98.3% (active) | 97.7% (active) | 98.3% (active) | 97.7% (active) |
| c1ccc(-c2cc(-c3ccncc3)c(-c3ccccc3)nn2)cc1 | 7.85% | 7.8% | 24% | 22% | -1.1% | 36.4% |
| O=C(COc1cc(Cl)ccc1Cl)NCc1ccc(Cl)cc1 | 15.2% | 2.1% | 12.6% | 10.1% | 34.1% | 14.8% |
